{"source": "PubChem BioAssay AID463173", "about": "(ICCB-Longwood Screening Facility, Harvard Medical School, 2010)", "note": "The whole screen tested about 52,000 compounds, of which about 1,700 (3.3%) were called active. The list comes from a sample in which actives are over-represented; it also holds similar structures and randomly drawn compounds. Values without a mark were called inactive. Rule as the data show it: active = survival mostly below about 52% (no sharp cut-off); inactive = mostly above about 56%."}
{"test_system": "Wild type", "assay": "S. aureus survival, RN4220 and DeltatarO strains – OD600, teichoic acid synthesis inhibitors, primary screen (AID 463173)", "conditions": "S. aureus RN4220 wild type/DeltatarO growth, OD600, 18 h, active compounds read low, screened at 18.75 µg/mL (by protocol)"}
{"smiles": "CCOC(=O)c1cc(-c2ccccc2)n(-c2cccc(C(=O)Nc3ccc(OC)cc3)c2)c1C", "survival": "77%"}
{"smiles": "CCc1cccc(NC(=O)Cn2c(C(=O)OC)cc3occc32)c1", "survival": "83%"}
{"smiles": "CCN(CCCNC(=O)Cn1ncc2c([nH]c3ccc(C)cc32)c1=O)Cc1ccccc1", "survival": "55%"}
{"smiles": "Cc1nc2nc(NCc3ccc(Br)cc3)[nH]n2c(=O)c1Cc1ccccc1", "survival": "63%"}
{"smiles": "Cc1ccc(C)c(N(CC(=O)Nc2ccccc2)S(C)(=O)=O)c1", "survival": "99%"}
{"smiles": "Cc1cccc(/C=N/NC(=O)c2ccccn2)c1O", "survival": "18%"}
{"smiles": "Cc1nn(C(=O)c2ccccc2F)c(C)c1S(=O)(=O)N1CCCCCC1", "survival": "70%"}
{"smiles": "Cc1cc(C)n(-c2nc3ccccc3nc2Nc2cccc(C)c2C)n1", "survival": "7% (active)"}
{"smiles": "Cc1ccc(C(=O)c2cn(Cc3ccc(Cl)cc3)c3nc(C)ccc3c2=O)cc1", "survival": "53%"}
{"smiles": "Cc1ccc(-n2nnnc2CNC(=O)c2cc(C(F)(F)F)cc(C(F)(F)F)c2)cc1C", "survival": "-3% (active)"}
{"smiles": "CCc1nc2c(cnn2-c2ccccc2)c(=O)n1-c1ccc(Br)cc1", "survival": "108%"}
{"smiles": "Cc1cc(C)cc(NC(=O)C(C)N2Cc3ccccc3C2=O)c1", "note": "(stereo not drawn)", "survival": "63%"}
{"smiles": "CCCc1ccc(-c2ccc(C(=O)Oc3ccc(Br)cc3)cc2)nc1", "survival": "140%"}
{"smiles": "COC(=O)C1=C(c2ccccc2)c2ccccc2S(=O)(=O)N1CC(=O)Nc1ccc(OC)cc1OC", "survival": "154%"}
{"smiles": "O=C(/C=C/c1cn(CC(O)CN2CCc3ccccc32)c2ccccc12)c1ccc(Br)cc1", "note": "(stereo not drawn)", "survival": "70%"}
{"smiles": "COc1ccccc1-c1nnc(SCC(=O)c2ccc(Cl)cc2)n1-c1ccccc1", "survival": "0% (active)"}
{"smiles": "Cc1cccn2c(Nc3ccccc3)c(-c3ccc(N4CCOCC4)cc3)nc12", "survival": "125%"}
{"smiles": "Cc1ccc(CSc2nc(-c3ccc(C(C)(C)C)cc3)nc3cc(=O)[nH]n23)cc1", "survival": "113%"}
{"smiles": "CCC(=O)N1CCc2cc(S(=O)(=O)NC(C(=O)NCCc3ccccc3)C(C)C)ccc21", "note": "(stereo not drawn)", "survival": "83%"}
{"smiles": "Cc1ccc(C)c(NC(=O)CN(Cc2ccccc2)S(=O)(=O)c2ccc3nc(C)sc3c2)c1", "survival": "66%"}
{"smiles": "Cc1ccc2[nH]c(=O)c3cc(C(=O)N(C)c4ccc(Br)cc4)sc3c2c1", "survival": "81%"}
{"smiles": "CCOC(=O)c1sc2sc(C(=O)OCC)c(CN(CC)CC)c2c1CN(CC)CC", "survival": "94%"}
{"smiles": "O=C(CSc1nc2c(c(=O)[nH]1)CCC2)Nc1cc(C(F)(F)F)ccc1Cl", "survival": "85%"}
{"smiles": "CC1=C(c2ccc(C)c(C)c2)S(=O)(=O)N=C1N1CCC(C(=O)N2CCC(C(N)=O)CC2)CC1", "survival": "-4% (active)"}
{"smiles": "CCC(C)Nc1sc(S(=O)(=O)CC)nc1S(=O)(=O)c1ccc(C)cc1", "note": "(stereo not drawn)", "survival": "78%"}
{"smiles": "C=Cc1ccc(Cn2nc(-c3ccc(C)cc3)ccc2=O)cc1", "survival": "57%"}
{"smiles": "O=C(NCc1cccc(F)c1)c1ccc(NC(=O)c2nsc3ccccc23)cc1", "survival": "-4% (active)"}
{"smiles": "CCOc1ccccc1NC(=O)CN1C(=O)C2(SCC(=O)N2c2cccc(F)c2)c2ccccc21", "note": "(stereo not drawn)", "survival": "97%"}
